# Most compounds without a hit are left out; they make up all but 9.2% or so of the library.
# SMN2 splice up: qHTS Assay for Enhancers of SMN2 Splice Variant Expression; HEK293 SMN2-luciferase splicing reporter, luminescence, 30-36 h; AID 1458, 2008; 2.8% of 210,000 active; Potency, µM (series often up to 46.1 µM), for the others: at the top dose activity change, positive = activation, actives largely listed as activators; note: % of control where 0% means no effect; nearly all actives have a fitted effect of over 55% in size
#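 qHTS luciferase splicing reporter: luminescence rises when SMN2 exon 7 is included in transfected HEK293 cells. Compound exposure lasted 30-36 h at 37C, with 4.5 mM final sodium butyrate as control, followed by a ONE-Glo read.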
# ELG1 repair inh: qHTS screen for small molecules that inhibit ELG1-dependent DNA repair in human embryonic kidney (HEK293T) cells expressing luciferase-tagged ELG1; HEK293T ELG1-luciferase reporter, luminescence, 16 h; DNA damage induced by 5-fluorouridine; Potency, µM (top dose mostly 46.1 µM), for the others: at the top dose activity change, negative = inhibition, hits mostly inhibitors; 2.3% of 330,000 active; AID 504467, 2011; note: % is set by controls: 0 for no effect and ±100 for the full control effect; nearly all actives have a fitted effect of over 55% in size
#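 Luminescence from the luciferase reporter, measured 30 min after ONE-Glo reagent at room temperature, was the read-out. Beforehand, 2,000 cells per well were exposed for 16 hr at 37 °C to 5-fluorouridine together with compound or vehicle.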
# Rab9 prom act: qHTS Assay for Rab9 Promoter Activators; AID 485297, 2010; 2.8% of 320,000 active; Huh7 Rab9 promoter-luciferase reporter, luminescence, 24 h; Potency, µM (series often up to 9.22 µM), for inactives: at the highest dose activation, negative = inhibition, most hits filed as activators; note: % of control where 0% means no effect; nearly all actives have a fitted effect of over 60% in size
#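 Huh7 cells stably carrying Rab9 promoter–luciferase reporter, plated 1500 cells/well, compound added after 2 h and incubated 24 h at 37 °C; luciferase luminescence then read after 10 min with detection reagent.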
# ELG1 genotox: qHTS screen for small molecules that induce genotoxicity in human embryonic kidney (HEK293T) cells expressing luciferase-tagged ELG1 | HEK293T ELG1-luciferase reporter, luminescence, 16 h | Potency, µM (top dose mostly 46 µM), for inactives: at the highest dose activity change, positive = activation, actives largely listed as activators | 1.3% of 330,000 active | AID 504466, 2011; note: % of control where 0% means no effect; nearly all actives have a fitted effect of over 60% in size
#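 Screening used a luciferase reporter fused to human ELG1 in HEK293T cells. Luminescence was read on a CCD plate imager after 16 hr exposure and 30 min ONE-Glo incubation.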
# NPC1 promoter act: qHTS Assay for NPC1 Promoter Activators. Huh7 NPC1 promoter luciferase reporter, 24 h. 2.4% of 320,000 active. Potency, µM (titrated, usually from 9.22 µM), for inactives: at the top dose activation, usual class: activators; note: % of control where 0% means no effect; nearly all actives have a fitted effect of over 60% in size
#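 Compounds in DMSO were transferred onto Huh7 NPC1-luciferase reporter cells pre-incubated 2 h; after 24 h at 37 °C, Amplite reagent was dispensed and luminescence recorded 10 min later.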
# FLuc counter: qHTS profiling assay for firefly luciferase inhibitor/activator using purifed enzyme and Km concentrations of substrates (counterscreen for miR-21 project); purified FLuc, Km substrates, luminescence inhibition; Luciferin 4-monooxygenase (Photinus pyralis), P08659; Potency, µM (doses to about 57.5 µM), for inactives: at the highest dose activity change, negative = inhibition, usual class: inhibitors; 6.9% of 360,000 active;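 note: plate controls were vehicle for no effect and reference inhibitor for full effect; nearly all actives have a fitted effect of over 55% in size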
# Target sequence (P08659 whole entry, looked up): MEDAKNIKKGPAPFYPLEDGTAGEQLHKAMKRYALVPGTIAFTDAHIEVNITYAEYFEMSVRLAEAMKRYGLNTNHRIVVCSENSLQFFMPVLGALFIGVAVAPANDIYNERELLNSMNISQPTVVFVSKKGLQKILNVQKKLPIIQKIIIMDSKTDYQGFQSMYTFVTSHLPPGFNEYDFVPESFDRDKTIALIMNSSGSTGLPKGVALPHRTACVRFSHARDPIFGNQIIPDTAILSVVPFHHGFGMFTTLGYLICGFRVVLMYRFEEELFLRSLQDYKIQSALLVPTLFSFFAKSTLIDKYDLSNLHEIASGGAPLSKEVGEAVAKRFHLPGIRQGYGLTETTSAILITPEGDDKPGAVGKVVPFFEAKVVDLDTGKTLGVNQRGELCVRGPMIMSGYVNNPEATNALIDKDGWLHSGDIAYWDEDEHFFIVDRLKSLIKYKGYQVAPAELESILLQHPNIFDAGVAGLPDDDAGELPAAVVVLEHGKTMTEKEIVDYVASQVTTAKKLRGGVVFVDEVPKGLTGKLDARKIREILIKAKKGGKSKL
#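 Purified P. pyralis luciferase, 10 nM final, with Km-level 10 uM D-luciferin and 10 uM ATP in 50 mM Tris acetate pH 7.5, 10 mM Mg acetate, 0.01% Tween-20, 0.05% BSA; 6-point qHTS titration about 60 µM downward; luminescence read.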
# Active calls of the source: *; ? = inconclusive; · = no result given; [ ] = remark or other dose. Calls come from the whole dose curve; as a rule, active = well fitted curve in the direction sought with a large enough effect; inconclusive = small, poorly fitted or top-dose-only effect, or another doubt; inactive = no such curve, though single readings can be large; an effect the other way counts as inactive or inconclusive. Potency is the fitted concentration of half-maximal effect.
SMILES,SMN2 splice up,ELG1 repair inh,Rab9 prom act,ELG1 genotox,NPC1 promoter act,FLuc counter
O=c1cc(O)nc(-c2ccccc2)s1,3.4%,1.7%,4.4%,-3.5%,-2.2%,-12.5%
CCc1cc(C=NC2CCCCC2)c(O)s1,17.9%,?,3.55µM*,13.1%,?,?
CC(C)NC(=O)c1onc(CSc2cccc3ccccc23)c1C(=O)O,-1.8%,-1.0%,-4.9%,-4.1%,1.0%,26.9µM*
COc1ccc(C2(CNC(=O)C(=O)Nc3ccccc3C)CCCC2)cc1OC,-2.0%,·,·,·,·,4.5%
Cc1c(C(=O)NC2CCCCC2C)oc2ccccc12 (stereo not given),·,?,5.1%,-17.4%,-0.7%,13.5µM*
Cc1cccc(-c2cc3nc(C)c(C)c(NCCCn4ccnc4)n3n2)c1,·,?,0.9%,-9.7%,3.0%,15.1µM*
CCOc1ccc(OCc2ccc(C(=O)NC(C)C)o2)cc1,·,?,26.2%,3.7%,?,-18.4%
C=CCc1ccc(OCC(O)COCC)c(OC)c1 (stereo not given),12.6µM*,?,?,18.4µM*,?,19µM*
CC(C)c1ccc(NC(=O)C(=O)c2cn(CC(=O)N3CCCCC3)c3ccccc23)cc1,11.7%,?,-3.3%,-6.6%,1.1%,?
O=C(COc1ccccc1)N/N=C/c1ccc2c(c1)OCO2,2.8%,-7.7%,-0.2%,12.4%,4.1%,?
O=C(c1cc(COc2ccc3ncccc3c2)on1)N1CCCCCC1,-45.2%,?,-28.8%,6.1%,-18.4%,?
CCOC(=O)C1CCCN(C(=S)Nc2ccc(Nc3ccccc3)cc2)C1 (stereo not given),11.2µM*,?,1.41µM*,9.2%,?,-7.3%
CC(=O)c1cccc(NS(=O)(=O)c2cc3c(cc2C)n(C)c(=O)c(=O)n3C)c1,·,·,·,·,·,3.1%
Cc1oc(-c2ccc(Cl)cc2)nc1CS(=O)CC(=O)NCc1ccc2c(c1)OCO2 (stereo not given),·,?,2.8%,0.6%,0.8%,-4.4%
COc1cc(C2Nc3ccc4ncccc4c3C3=C2C(=O)CCC3)cc(OC)c1O (stereo not given),10µM*,15.6%,-19.6%,?,-12.9%,-0.7%
Fc1ccc(C(NCCc2ccccc2)c2nnc(-c3ccccc3Cl)o2)cc1 (stereo not given),-13.2%,·,·,·,·,-3.6%
Cc1ccc(C(=O)O/N=C(\N)c2cccc([N+](=O)[O-])c2)cc1,19.7%,?,3.55µM*,?,3.55µM*,0.19µM*
N#Cc1cc2c(OCC(O)CN3CCN(C(c4ccccc4)c4ccccc4)CC3)cccc2[nH]1 (stereo not given),-3.8%,·,·,·,·,·
N/C(=N\OC(=O)Nc1ccccc1)c1ncc(C(F)(F)F)cc1Cl,54.6%,?,?,23.1µM*,23.9%,12µM*
O=C(Nc1ccc(C(F)(F)F)cc1)c1ccc2ncsc2c1,·,?,3.55µM*,?,3.55µM*,13.5µM*
CC(C)OCCCNC(=O)CCCn1c(SCC(=O)c2ccc(Br)cc2)nc2c(sc3ccccc32)c1=O,9.1%,·,·,·,·,-3.2%
Cc1nc2ccc(S(=O)(=O)N(C)CC(=O)Nc3ccc(C(C)C)cc3)cc2s1,-25.5%,·,·,·,·,4.1%
CC(=O)Nc1ccc(-c2csc(NC(=O)C3=COCCO3)n2)cc1,·,25.7%,?,1.1%,29.5%,-16.6%
CC(=O)c1cccc(NC(=O)Nc2ccc3c(c2)OCO3)c1,·,?,2.51µM*,2.3%,3.55µM*,4.78µM*
O=C(N/N=C\c1ccc2c(c1)OCO2)c1ccco1,·,?,1.78µM*,14.6µM*,3.16µM*,8.49µM*
SMILES,SMN2 splice up,ELG1 repair inh,Rab9 prom act,ELG1 genotox,NPC1 promoter act,FLuc counter
COc1ccc(S(=O)(=O)N(C)c2ccc(C(=O)N3CCCC3)cc2)cc1OC,·,?,-3.7%,-1.9%,-2.1%,1.0%
CCc1c(C)nc2cc(-c3ccc(OC)c(OC)c3)nn2c1N1CCC(C)CC1,13.3%,?,-16.7%,3.8%,-2.8%,1.8%
COc1ccc(CC(=O)OCC(=O)Nc2ncc(Cl)c(C)c2Cl)cc1,·,8.0%,-2.7%,2.1%,0.1%,-4.8%
CCCC(=O)N1CCN(c2nc3ccc(F)cc3s2)CC1,·,·,·,·,·,10.7µM*
Cc1cccc(/C(N)=N/OC(=O)Cc2cccs2)c1,9.8%,?,?,?,?,13.5µM*
C=CCn1c(C)cc(C(=O)Cn2ncc(Cl)c(Cl)c2=O)c1C,?,?,-25.1%,-15.4%,-15.8%,5.36µM*
O=C(N/N=C/c1cccc(O)c1)c1ccc(COc2ccc3c(c2)CCC3)o1,-27.0%,18.4%,?,?,?,19µM*
COc1ccc(C(=O)NCc2ccc3c(c2)OCO3)c(OC)c1,·,?,-1.1%,-6.6%,0.2%,-6.7%
Cc1ccc(/C=N/Nc2ccc(Cl)nn2)cc1,·,?,3.16µM*,?,1.78µM*,?
O=C(CC12CC3CC(C1)CC(CC(=O)NC1=NCCS1)(C3)C2)NC1=NCCS1,-1.8%,-1.1%,1.4%,0.3%,-1.6%,5.3%
CCNS(=O)(=O)c1ccc(CCC(=O)NCc2ccccc2)cc1,8.7%,11.0%,13.5%,2.7%,0.3%,-1.5%
Cc1cc(NCCCn2ccnc2)n2nc(-c3ccc(F)cc3)cc2n1,26.0%,?,8.0%,5.2%,17.5%,9.53µM*
CC1=C(C(=O)Nc2cc(C(=O)N3CCN(c4cccc(C)c4C)CC3)ccc2C)SCCO1,·,18.3µM*,-2.3%,-16.6%,-7.3%,2.2%
CCn1c(C(=O)N2CCCC(C(=O)O)C2)cc2sccc21 (stereo not given),15.5%,-1.0%,-5.6%,0.0%,1.6%,-0.7%
CSc1ccccc1C(=O)Nc1ccc2c(c1)CCC2,·,?,1.9%[1.84 µM],?,?,15.1µM*
CC(C)(C)C(=O)Nc1ccc(C(=O)Nc2cccnc2)cc1,?,?,3.98µM*,20.6µM*,?,21.3µM*
